# Assays:
# Assay in all cases: PBM binding z-score (relative to random genomic background probes); higher = stronger binding; sequences stand for … in GC…GCGATTGACAGCGTAGAATGAAGG
# [1] = system: RARb homodimer (NR concentration 270 nM)
# Procedure, shortened: (§1)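 Probes were double-stranded and carried 34-nt variable regions with direct-repeat seeds, single-nucleotide variants, half-site ablations and random human genomic background sequences, printed on custom Agilent 4×180K protein-binding microarrays. Arrays were incubated 1 h with ligand-free nuclear receptor dimers in PBS pH 7.4, 2% milk, 0.02% Triton X-100, 1 mM DTT, 0.2 mg/mL BSA and 0.4 mg/ml salmon testes DNA. Antibodies against each partner (one per run) detected binding, and scanned fluorescence was regression-normalized. Binding z-scores use the random background probes as reference.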
# [2] = system: RARg:RXRa (NR concentration 270 nM, RXRa partner concentration 90 nM)
# Procedure, shortened: as §1
# [3] = system: RARg homodimer (NR concentration 270 nM)
# Procedure, shortened: as §1
# [4] = system: RXRa DBDmut IVT, anti-RXR (DBD mutation: RXRa K156A/R161A, NR concentration 90 nM)
# Procedure, shortened: as §1
# [5] = system: RXRa homodimer (NR concentration 180 nM)
# Procedure, shortened: as §1
# [6] = system: THRa:RXRa (NR concentration 90 nM, RXRa partner concentration 90 nM)
# Procedure, shortened: as §1
# [7] = system: THRa homodimer (NR concentration 90 nM)
# Procedure, shortened: as §1
# [8] = system: VDR:RXRa (NR concentration 270 nM, RXRa partner concentration 90 nM)
# Procedure, shortened: as §1
# [9] = system: VDR homodimer (NR concentration 270 nM)
# Procedure, shortened: as §1
sequence,measurement,setting,value
AGAACGAGGGCACGCTGAGTTGATACCAGAGTAG,PBM binding z-score,[1],1.13
same,PBM binding z-score,[2],1.91
same,PBM binding z-score,[3],2.16
same,PBM binding z-score,[4],1.46
same,PBM binding z-score,[5],1.44
same,PBM binding z-score,[6],1.74
same,PBM binding z-score,[7],0.271
same,PBM binding z-score,[8],2.23
same,PBM binding z-score,[9],1.98
CCGACTGGGGCAAGGGTTACCATACTCAGTACGA,PBM binding z-score,[1],1.16
same,PBM binding z-score,[2],1.49
same,PBM binding z-score,[3],1.3
same,PBM binding z-score,[4],-0.851
same,PBM binding z-score,[5],1.71
same,PBM binding z-score,[6],0.704
same,PBM binding z-score,[7],-0.463
same,PBM binding z-score,[8],-0.292
same,PBM binding z-score,[9],0.0843
AATACAGGGTCATCGAAGGCCAGAGTACGCACAG,PBM binding z-score,[1],3.74
same,PBM binding z-score,[2],5.74
same,PBM binding z-score,[3],5.31
same,PBM binding z-score,[4],3.38
same,PBM binding z-score,[5],6.7
same,PBM binding z-score,[6],4.62
same,PBM binding z-score,[7],1.43
same,PBM binding z-score,[8],5.49
same,PBM binding z-score,[9],3.66
AGAATGAGGTTACCGAAGATCAGGGAAACGCTTG,PBM binding z-score,[1],0.586
same,PBM binding z-score,[2],2.27
same,PBM binding z-score,[3],1.76
same,PBM binding z-score,[4],1.5
same,PBM binding z-score,[5],2.87
same,PBM binding z-score,[6],3.05
same,PBM binding z-score,[7],0.672
same,PBM binding z-score,[8],1.53
same,PBM binding z-score,[9],0.193
TCTAGTTGGTTAAAGGTCACACACTCGAAATGCG,PBM binding z-score,[1],5.19
same,PBM binding z-score,[2],6.13
same,PBM binding z-score,[3],5.53
same,PBM binding z-score,[4],2.21
same,PBM binding z-score,[5],6.72
same,PBM binding z-score,[6],4.02
same,PBM binding z-score,[7],2.69
same,PBM binding z-score,[8],4.86
same,PBM binding z-score,[9],2.78
CGTCCAAGGTCATAGGCGGTCAGTGAAGACAGAT,PBM binding z-score,[1],4.09
same,PBM binding z-score,[2],6.05
same,PBM binding z-score,[3],6.4
same,PBM binding z-score,[4],3.89
same,PBM binding z-score,[5],5.94
same,PBM binding z-score,[6],4.35
same,PBM binding z-score,[7],2.21
same,PBM binding z-score,[8],4.7
same,PBM binding z-score,[9],3.22
GAGACAGGGTCAAGGCCAGAGTACGCGTATTGAT,PBM binding z-score,[1],3.45
same,PBM binding z-score,[2],5.32
same,PBM binding z-score,[3],5.34
same,PBM binding z-score,[4],1.95
same,PBM binding z-score,[5],6.25
same,PBM binding z-score,[6],3.52
same,PBM binding z-score,[7],1.06
same,PBM binding z-score,[9],1.98
TCTCGGAGGACTCGAAAGGTCAGAGCTCGACATC,PBM binding z-score,[1],4.25
same,PBM binding z-score,[2],3.85
same,PBM binding z-score,[3],3.31
same,PBM binding z-score,[4],0.558
same,PBM binding z-score,[5],3.57
same,PBM binding z-score,[6],2.68
same,PBM binding z-score,[7],0.256
same,PBM binding z-score,[8],2.4
same,PBM binding z-score,[9],0.189
ACAGACAGGTGAGTGAAGGTAAGTCAGCTGGACG,PBM binding z-score,[1],0.373
same,PBM binding z-score,[2],0.45
same,PBM binding z-score,[3],0.335
same,PBM binding z-score,[4],-0.68
same,PBM binding z-score,[5],0.274
same,PBM binding z-score,[6],1.03
same,PBM binding z-score,[7],-0.473
same,PBM binding z-score,[8],-0.37
same,PBM binding z-score,[9],-0.657
TGTACAGGGTCAAAGGCCAGAGTACGAATGTCGA,PBM binding z-score,[1],3.31
same,PBM binding z-score,[2],5.52
same,PBM binding z-score,[3],4.74
same,PBM binding z-score,[4],2.86
same,PBM binding z-score,[5],6.85
same,PBM binding z-score,[6],3.43
same,PBM binding z-score,[7],0.326
same,PBM binding z-score,[8],4.59
same,PBM binding z-score,[9],2.65
ACTAGCAGGCCAAGGGTAACTCAAGATTAGTCCG,PBM binding z-score,[1],0.76
same,PBM binding z-score,[2],0.469
same,PBM binding z-score,[3],0.734
same,PBM binding z-score,[4],-0.0114
same,PBM binding z-score,[5],0.59
same,PBM binding z-score,[6],0.54
same,PBM binding z-score,[7],-0.321
same,PBM binding z-score,[8],-0.166
same,PBM binding z-score,[9],-0.349
TTACCAAGGTGGAAGGTCGTTGATGCACGCCTTG,PBM binding z-score,[1],0.907
same,PBM binding z-score,[2],0.595
same,PBM binding z-score,[3],0.158
same,PBM binding z-score,[4],-0.443
same,PBM binding z-score,[5],1.43
same,PBM binding z-score,[6],0.674
same,PBM binding z-score,[7],-0.0203
same,PBM binding z-score,[8],0.464
same,PBM binding z-score,[9],0.895
TCGAGTAGGTTAGTCGGGGTATTCAGCCAACATA,PBM binding z-score,[1],-0.161
same,PBM binding z-score,[2],-0.227
same,PBM binding z-score,[3],-0.435
same,PBM binding z-score,[4],0.0822
same,PBM binding z-score,[5],-0.0938
same,PBM binding z-score,[6],1.71
same,PBM binding z-score,[7],-0.175
same,PBM binding z-score,[8],0.453
same,PBM binding z-score,[9],-0.161
AGAATGACGTTAAGATCAGGGAAACAGAATACAT,PBM binding z-score,[1],-0.348
same,PBM binding z-score,[2],0.0241
same,PBM binding z-score,[3],0.396
same,PBM binding z-score,[4],-0.43
same,PBM binding z-score,[5],0.183
same,PBM binding z-score,[6],-0.0731
same,PBM binding z-score,[7],-0.547
same,PBM binding z-score,[8],-0.215
same,PBM binding z-score,[9],-0.184
CGTCCAAGGTCAGCAGGTCAGCGAAAGCGACGTG,PBM binding z-score,[1],5.14
same,PBM binding z-score,[2],6.69
same,PBM binding z-score,[3],7.16
same,PBM binding z-score,[4],2.52
same,PBM binding z-score,[5],5.67
same,PBM binding z-score,[6],4.07
same,PBM binding z-score,[7],2.74
same,PBM binding z-score,[9],1.83
ATCGACAGGTCGTGAGGTGAGTATACAGAAAGGC,PBM binding z-score,[1],1.39
same,PBM binding z-score,[2],2.07
same,PBM binding z-score,[3],1.67
same,PBM binding z-score,[4],0.0757
same,PBM binding z-score,[5],2.17
same,PBM binding z-score,[6],2.38
same,PBM binding z-score,[7],1.28
same,PBM binding z-score,[9],0.435

# From the supplement of paper PMC6555819
